The text below walks through data of PubChem BioAssay (NCATS).

Records with an inconclusive call do not appear. Unmarked numbers belong to inactive results. Activity calls are given as the source filed them. Calls come from the whole dose curve; as a rule, active = well fitted inhibition curve with a large enough effect; inconclusive = small, poorly fitted or top-dose-only effect; inactive = no such curve, though single readings can be large or run the other way.
Potency is the fitted concentration of half-maximal effect.

One assay is described as follows: BET inhibitor-based combinations targeting novel dependencies in MECOM-rearranged (r) AML: MV-4-11 cell line (AID 2202233). Note: nearly all actives have a fitted effect of over 45% in size. As to conditions: MV-4-11 AML viability, CellTiter-Glo luminescence, 48 h; series mostly up to 46 µM; viability, % of control: at the top concentration. A digest of the protocol:
(§1)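 Activity is given as area under the curve and as Z-AUC, mean-centred within each cell line. It comes from 11-point dose curves normalized to DMSO and empty wells. CellTiter-Glo luminescence was read after 48 hr drug exposure of 500 cells/well.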
As to `C[C@@H]1C[C@H]2[C@@H]3CCC4=CC(=O)C=C[C@]4(C)[C@@]3(Cl)[C@@H](O)C[C@]2(C)[C@@]1(OC(=O)c1ccco1)C(=O)CCl`, the Potency was 23.5 µM (active).
The same measure, in the same setting: the figure for `O=c1c(-n2ccnn2)c[nH]n1-c1cc(N2CCOCC2)ncn1` is 20.9 µM (active).
On the same count and under the same terms, the result for `CN1CCC(=C2c3ccccc3CCc3sccc32)CC1` reads 33.2 µM (active).

Another assay is described as follows: BET inhibitor-based combinations targeting novel dependencies in MECOM-rearranged (r) AML: HNT-34 cell line (AID 2202234).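 For viability (% of control): plate controls were vehicle wells for no effect and cell-free wells for full effect.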 Note: nearly all actives have a fitted effect of over 35% in size. The note with it: HNT-34 AML viability, CellTiter-Glo luminescence, 48 h; series mostly up to 46 µM; viability (% of control): at the top concentration. An outline of the steps:
as §1
On to `CCOC(=O)N1c2ccc(C(F)(F)F)cc2[C@@H](N(Cc2cc(C(F)(F)F)cc(C(F)(F)F)c2)C(=O)OC)C[C@H]1CC`, for which the “viability (% of control)” value is 99.6%.
On the same count and under the same terms, the figure for `O=C(O)[C@H](O)[C@@H](O)[C@H](O[C@@H]1O[C@H](CO)[C@H](O)[C@H](O)[C@H]1O)[C@H](O)CO` is 93.4%; for `CC(=O)SCC(Cc1ccccc1)C(=O)NCC(=O)OCc1ccccc1` (stereo not given) it is 103%.
Turning to `CC[C@@]1([C@@H]2O[C@@H]([C@H]3O[C@@](O)(CO)[C@H](C)C[C@H]3C)C[C@H]2C)CC[C@H]([C@]2(C)CC[C@]3(C[C@H](O)[C@@H](C)[C@@H]([C@@H](C)[C@@H](OC)[C@H](C)C(=O)O)O3)O2)O1`, the Potency is 0.0811 µM (active).
On the same count and under the same terms, the figure for `C#Cc1cccc(Nc2ncnc3cc(OCCOC)c(OCCO)cc23)c1` is 2.63 µM (active); for `CC1(C)CCC(C)(C)c2cc(NC(=O)c3ccc(C(=O)O)cc3)ccc21` it is 1.66 µM (active); for `Cc1[nH]nc2ccc(-c3cncc(OC[C@@H](N)Cc4ccccc4)c3)cc12` it is 0.662 µM (active).
As for `CCOC(=O)c1ccc(OC(=O)CCCCCN=C(N)N)cc1`, the “viability (% of control)” value is 86.1%.
Still for that read-out and setting: the result for `C[C@H](NC(=O)[C@@H](O)c1cc(F)cc(F)c1)C(=O)N[C@@H]1C(=O)N(C)c2ccccc2-c2ccccc21` reads 80.2%; that for `CCc1nc(N)nc(N)c1-c1ccc(Cl)cc1`, 98.2%.
Regarding `OC[C@H](Cc1ccccc1)Nc1nc(Oc2ccc3c(c2)CCC3)nc2c1ncn2Cc1ccc(-c2ccccc2)cc1`, the Potency is 7.42 µM (active).
Take `O=C(Nc1ccccc1Br)N[C@@H]1CCN(c2ccc(C(F)(F)F)cn2)C1`: the “viability (% of control)” value is 94.7%.
The same measure, in the same setting: the figure for `C=C1C(=O)OC(CCCCCCCC)C1C(=O)O` (stereo not given) is 92.8%.
With `O=C1CCc2ccc(OCCCCN3CCN(c4cccc(Cl)c4Cl)CC3)cc2N1`, the Potency was 20.9 µM (active).
`CCCc1nc2c(C)cc(-c3nc4ccccc4n3C)cc2n1Cc1ccc(-c2ccccc2C(=O)O)cc1`: the “viability (% of control)” value is 105%.
On to `COc1cc2c(cc1Cc1cccc(Cl)c1F)c(=O)c(C(=O)O)cn2[C@H](CO)C(C)C`, for which the Potency is 3.72 µM (active).
Same read-out and setting: the figure for `Cn1c(Nc2ccc(C(F)(F)F)cc2)nc2cc(Oc3ccnc(-c4ncc(C(F)(F)F)[nH]4)c3)ccc21` is 0.332 µM (active); for `NC(=O)N1CCC(CC(=O)N2CCC([C@H]3c4ncc(Br)cc4CCc4cc(Cl)cc(Br)c43)CC2)CC1` it is 11.8 µM (active); for `CC(C)(C)c1cnc(CSc2cnc(NC(=O)C3CCNCC3)s2)o1` it is 0.235 µM (active).

A short description of the next assay: BET inhibitor-based combinations targeting novel dependencies in MECOM-rearranged (r) AML: UCSD-AML1 cell line (AID 2202235).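 For viability (% of control): plate controls were DMSO vehicle wells for no effect and blank wells for full effect.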 Note: nearly all actives have a fitted effect of over 40% in size. As to conditions: UCSD-AML1 AML cells viability, CellTiter-Glo, 48 h; series mostly up to 46 µM; viability (% of control): at the top concentration. A digest of the protocol:
as §1
In the case of `CCOC(=O)N1c2ccc(C(F)(F)F)cc2[C@@H](N(Cc2cc(C(F)(F)F)cc(C(F)(F)F)c2)C(=O)OC)C[C@H]1CC`, the “viability (% of control)” value was 110%.
On the same count and under the same terms, the figure for `Cc1c(C(=O)NN2CCCCC2)nn(-c2ccc(Cl)cc2Cl)c1-c1ccc(Cl)cc1` is 119%.
Same read-out and setting: the result for `O=C(O)[C@H](O)[C@@H](O)[C@H](O[C@@H]1O[C@H](CO)[C@H](O)[C@H](O)[C@H]1O)[C@H](O)CO` reads 96.4%; that for `CC(=O)SCC(Cc1ccccc1)C(=O)NCC(=O)OCc1ccccc1` (stereo not given), 104%.
Take `CC[C@@]1([C@@H]2O[C@@H]([C@H]3O[C@@](O)(CO)[C@H](C)C[C@H]3C)C[C@H]2C)CC[C@H]([C@]2(C)CC[C@]3(C[C@H](O)[C@@H](C)[C@@H]([C@@H](C)[C@@H](OC)[C@H](C)C(=O)O)O3)O2)O1`: the Potency was 0.288 µM (active).
`Cc1ccc(C(C)(O)c2nc3ccccc3s2)c(C)c1` (stereo not given): the “viability (% of control)” value was 103%.
Turning to `C#Cc1cccc(Nc2ncnc3cc(OCCOC)c(OCCO)cc23)c1`, the Potency is 13.2 µM (active).
`CC1(C)CCC(C)(C)c2cc(NC(=O)c3ccc(C(=O)O)cc3)ccc21`: the “viability (% of control)” value is 97.9%.
For the compound `Cc1[nH]nc2ccc(-c3cncc(OC[C@@H](N)Cc4ccccc4)c3)cc12`, the Potency is 0.468 µM (active).
For the compound `CCOC(=O)c1ccc(OC(=O)CCCCCN=C(N)N)cc1`, the “viability (% of control)” value is 102%.
Still for that read-out and setting: the result for `C[C@H](NC(=O)[C@@H](O)c1cc(F)cc(F)c1)C(=O)N[C@@H]1C(=O)N(C)c2ccccc2-c2ccccc21` reads 92.2%; that for `CCc1nc(N)nc(N)c1-c1ccc(Cl)cc1`, 117%.
With `C[C@]1(c2nc3c(C(N)=O)cccc3[nH]2)CCCN1`, the “viability (% of control)” value is 102%.
For `O=C(Cc1cccc(OC(F)(F)F)c1)Nc1ccc(CCCCc2nnc(NC(=O)Cc3ccccn3)s2)nn1`, the Potency was 0.0209 µM (active).
For `O=C(Nc1ccccc1Br)N[C@@H]1CCN(c2ccc(C(F)(F)F)cn2)C1`, the “viability (% of control)” value was 120%.
Turning to `C=C1C(=O)OC(CCCCCCCC)C1C(=O)O` (stereo not given), the “viability (% of control)” value is 103%.
For `O=C1CCc2ccc(OCCCCN3CCN(c4cccc(Cl)c4Cl)CC3)cc2N1`, the Potency was 23.5 µM (active).
`NC(=O)[C@@H](CCC(F)(F)F)N(Cc1ccc(-c2ncon2)cc1F)S(=O)(=O)c1ccc(Cl)cc1`: the “viability (% of control)” value is 94.8%.
The same measure, in the same setting: the figure for `CCCc1nc2c(C)cc(-c3nc4ccccc4n3C)cc2n1Cc1ccc(-c2ccccc2C(=O)O)cc1` is 106%.
Regarding `Cn1c(Nc2ccc(C(F)(F)F)cc2)nc2cc(Oc3ccnc(-c4ncc(C(F)(F)F)[nH]4)c3)ccc21`, the Potency was 0.833 µM (active).
For `NC(=O)N1CCC(CC(=O)N2CCC([C@H]3c4ncc(Br)cc4CCc4cc(Cl)cc(Br)c43)CC2)CC1`, the Potency is 3.72 µM (active).
In the case of `O=P(O)(O)C(O)(Cn1ccnc1)P(=O)(O)O`, the viability (% of control) was 117% [at 5.12 µM].
Same read-out and setting: the result for `c1cc(-c2sc(-c3ccncc3)c(-c3ccncc3)c2-c2ccncc2)ccn1` reads 91.8%.
